Assay outcomes: PubChem BioAssay, National Center for Advancing Translational Sciences (NCATS)
HP1b binding inh = blocks HP1-beta chromodomain binding to methylated histone tails | Potency, µM (doses to about 114 µM), for inactives: at the top dose activity change, negative = inhibition, most hits filed as inhibitors | P83916 | actives 0.56% (n = 390,000) | AlphaScreen HP1-beta / biotin-H3K9me3 peptide binding; also: potency is read from the fitted curve at half-maximal effect; nearly all actives have a fitted effect of over 70% in size
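HP1-beta protein (50 nM final) preincubated 30 min at room temperature with biotinylated H3(1-18)K9me3 peptide (50 nM) in PBS pH 7.4, 0.01% Tween-20, then compound added for 30 min. AlphaScreen streptavidin donor/nickel chelate acceptor beads (10 ug/mL final), 30 min dark, luminescence read.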
Six1-Eya2 blk = inhibitors of human Six1/Eya2 interaction; Q15475+O00167; AlphaScreen GST-Six1/His-Eya2 binding, biochemical; active compounds read low; activity change, % (concentration not given with the values); actives 0.56% (n = 360,000); AID 651725; in the data active = activity change below about -65%; inconclusive = mostly about -30% to -63%; also: % is scaled to controls: 0 for no effect and ±100 for the full control effect
Target sequence (O00167 whole entry, looked up): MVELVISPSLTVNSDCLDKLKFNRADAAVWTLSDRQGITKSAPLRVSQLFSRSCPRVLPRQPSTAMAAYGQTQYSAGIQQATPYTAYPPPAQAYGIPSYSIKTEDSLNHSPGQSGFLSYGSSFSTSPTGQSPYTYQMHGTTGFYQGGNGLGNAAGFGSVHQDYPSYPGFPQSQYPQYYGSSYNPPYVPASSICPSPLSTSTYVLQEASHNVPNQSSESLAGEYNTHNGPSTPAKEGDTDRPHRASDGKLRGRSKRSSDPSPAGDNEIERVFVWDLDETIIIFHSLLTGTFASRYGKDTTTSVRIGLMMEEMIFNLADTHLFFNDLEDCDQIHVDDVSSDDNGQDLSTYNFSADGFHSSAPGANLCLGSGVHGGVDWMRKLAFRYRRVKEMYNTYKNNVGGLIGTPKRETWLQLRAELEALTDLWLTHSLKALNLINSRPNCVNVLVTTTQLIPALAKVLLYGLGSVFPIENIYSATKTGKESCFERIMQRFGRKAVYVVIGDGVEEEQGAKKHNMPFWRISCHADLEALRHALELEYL
Target sequence (Q15475 whole entry, looked up): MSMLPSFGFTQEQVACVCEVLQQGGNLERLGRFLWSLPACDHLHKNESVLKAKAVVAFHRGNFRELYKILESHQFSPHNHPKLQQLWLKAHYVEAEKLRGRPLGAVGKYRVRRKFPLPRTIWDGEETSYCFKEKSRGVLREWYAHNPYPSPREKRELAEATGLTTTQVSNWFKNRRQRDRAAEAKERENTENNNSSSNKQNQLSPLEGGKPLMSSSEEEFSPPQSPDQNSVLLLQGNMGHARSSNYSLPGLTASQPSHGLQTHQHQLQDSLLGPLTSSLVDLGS
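GST-Six1 + His-Eya2 (5X stock: 250/500 nM); Tris pH 8.0, 300 mM NaCl, 0.05% BSA, 0.02% Tween 20; GSH donor/Ni acceptor beads; 1 h 37 °C dark; AlphaScreen readout.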
G9a block = inhibitors of human histone lysine methyltransferase G9a; G9a H3K9 monomethylation, AlphaScreen, 2 h; Potency, µM (top dose mostly 102 µM), for inactives: at the highest dose activity, negative = inhibition, actives largely listed as inhibitors; Q96KQ7; AID 504332; actives 8.8% (n = 350,000); also: potency is read from the fitted curve at half-maximal effect; % is scaled to controls: 0 for no effect and ±100 for the full control effect; nearly all actives have a fitted effect of over 75% in size
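Quantitative HTS format: methyltransferase activity on a biotin-tagged H3K9 peptide is measured by AlphaScreen, using a rabbit anti-monomethyl-H3K9 antibody with streptavidin donor and anti-IgG acceptor beads. Final levels are 20 nM enzyme, 500 nM peptide, 20 uM SAM; 2 h RT.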
JMJD2A Tudor = JMJD2A Tudor domain (human) inhibition. O75164. AlphaScreen JMJD2A-Tudor / H3K4me3 peptide binding. Potency, µM (top dose mostly 114 µM), without a hit: top-dose activity change, negative = inhibition, usual class: inhibitors. actives 4.4% (n = 390,000); also: potency is read from the fitted curve at half-maximal effect; % is scaled to controls: 0 for no effect and ±100 for the full control effect; nearly all actives have a fitted effect of over 50% in size
BAZ2B inh = blocks human BAZ2B; AlphaScreen BAZ2B-H3K14Ac peptide displacement; Q9UIF8; Potency, µM (doses to about 114 µM), for inactives: at the top dose activity change, negative = inhibition, most hits filed as inhibitors; actives 4.4% (n = 360,000); AID 504333; also: potency is read from the fitted curve at half-maximal effect; % is scaled to controls: 0 for no effect and ±100 for the full control effect; nearly all actives have a fitted effect of over 60% in size
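Multi-concentration screen (max 110 uM) measuring displacement of acetylated histone H3 peptide from BAZ2B by AlphaScreen, using 50 nM protein, 50 nM peptide and 10 ug/mL streptavidin donor plus Ni-chelate acceptor beads.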
CtBP-E1A blk = CtBP/E1A binding inhibition | AlphaScreen GST-E1A/His-CtBP binding, 1536-well; active compounds read low | activity change, % (no concentration beside the values) | actives 0.49% (n = 340,000) | AID 651724; in the data active = activity change below about -65%; inconclusive = mostly about -30% to -63%; also: % is scaled to controls: 0 for no effect and ±100 for the full control effect
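AlphaScreen with 125 nM GST-E1A and 125 nM His-CtBP (5X stocks) in Tris pH 8.0, 300 mM NaCl, BSA, Tween 20, TCEP. Compounds preincubated 2 h at 37 deg C, then glutathione donor/nickel acceptor beads added for 1 h at 37 deg C in dark.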
The depositor's hits bear a star; ? = inconclusive; / = no result given; [ ] = remark or other dose. Compounds with a hit are over-represented: about 10% of the library has one in this group of screens. Unless noted, calls follow the shape of the dose curve; as a rule, active = well fitted inhibition curve with a large enough effect; inconclusive = small, poorly fitted or top-dose-only effect; inactive = no such curve, though single readings can be large or run the other way.

SMILES	HP1b binding inh	Six1-Eya2 blk	G9a block	JMJD2A Tudor	BAZ2B inh	CtBP-E1A blk
O=C(N/N=C/c1cc([N+](=O)[O-])ccc1O)c1ccncc1	43%	-90*	/	22µM*	10µM*	/
Clc1ccc(Cl)c(OCCCCNCc2ccccc2)c1	?	11	?	1.3µM*	?	12
O=C(CNCc1ccccc1Cl)Nc1ccc(C(=O)N2CCCCC2)cc1	?	3	5.6µM*	?	22µM*	-3
CCN(CC(=O)Nc1ccc(N2CCOCC2)cc1)C(=O)c1ccc(C#N)cc1	6%	-8	45µM*	-14%	-9%	1
COC(=O)C1=C(C)NC(C)=C(C(=O)OC)C1c1ccc(-c2cccc([N+](=O)[O-])c2)o1	13%	-2	79µM*	?	-26%	/
CN1CCN(C(c2ccccc2)c2ccc(Cl)cc2)CC1 (centres undefined)	5%	-10	-45%[59 µM]	-22%	1%	-29
Cc1ccc(S(=O)(=O)N2CCN(C(=O)c3ccc(Br)o3)CC2)c(C)c1	-17%	-5	79µM*	-22%	-30%	-4
COc1ccc(C(=O)N2CC(=O)Nc3ccc(C)cc3C2c2ccccc2)cc1OC (centres undefined)	30%	/	4%[59 µM]	-4%	3%	/
CCc1ccc2c(c1)[C@]1(C(=O)N2)[C@@H]2C(=O)N(Cc3ccccc3)C(=O)[C@@H]2[C@@H]2CCCN21	6%	-7	71µM*	-32%	2%	-6
CC(C)c1ccc(NC(=O)c2cn(C3CCCCC3)c(=O)c3c2c2ccccc2n3C)cc1	22%	/	-1%[59 µM]	-21%	-2%	/
O=C1CSC(=S)N1N=Cc1cccc(OCc2ccccc2)c1	/	-23	/	/	/	-14
COC(=O)CSC1=C(C#N)C(=O)NC(c2ccccc2)S1 (centres undefined)	46%	0	?	?	50µM*	-8
O=C(CCCN1C(=O)/C(=C/c2ccccc2)SC1=S)Nc1ccc(C(=O)O)c(O)c1	-12%[57 µM]	-11	?	?	?	-17
COc1ccccc1/C=C/C(=O)NNC(=O)c1cc(C)oc1C	22%	2	-32%	-17%	-7%	-6
CC(C)Oc1ccc(CNC(=O)C2CCN(Cc3cc4ccccc4n3Cc3ccccc3)CC2)cc1	19%	/	-1%[59 µM]	-24%	-13%	/
Cc1ccccc1N1CCN(CCN2C(=O)CC(=C3c4ccccc4-c4ccccc43)C2=O)CC1	?	-6	/	?	/	-7
Cc1ccc(C2=NN(C(=O)CCl)C(c3cccs3)C2)o1 (centres undefined)	24%	3	13µM*	-13%	-10%	13
CCO/C=C1/C(=O)N(C(C)=O)c2ccccc21	54%	-2	10µM*	-13%	-15%	-2
COc1ccc(-n2c(CNC(=O)COc3ccccc3)n[nH]c2=S)cc1	37%	-7	?	11µM*	-18%	2
Clc1ccc(OCc2nc(-c3ccccn3)n[nH]2)cc1	53%	-92*	85%[59 µM]	20µM*	22µM*	-94*
CCN1C(=O)CCCc2ccccc21	35%	2	-43%	-1%	-14%	13
COc1ccc(NC(=O)c2cc(-c3ccco3)nc3ccccc23)cc1	-6%	0	/	?	/	4
COCC(C)NC(=O)COc1ccc(Cl)cc1Cl (centres undefined)	23%	11	-6%[59 µM]	20%[57.1 µM]	2%	8
COc1ccc(N2CC(NC(=O)COc3ccc4ccccc4c3)CC2=O)cc1OC (centres undefined)	33%	/	3%[59 µM]	-2%	3%	/
CCCS(=O)(=O)N1CC(=O)N(c2ccc(C)c(Cl)c2)C(C)(C(=O)NC2CCCCCC2)C1 (centres undefined)	24%	/	-2%[59 µM]	-6%	3%	/
SMILES	HP1b binding inh	Six1-Eya2 blk	G9a block	JMJD2A Tudor	BAZ2B inh	CtBP-E1A blk
O=C(CN1CCN(Cc2ccc(F)cc2)C1=O)NCc1ccc(F)cc1	25%	/	-28%[59 µM]	-14%	6%	/
O=C(Nc1ccc(Cl)cc1)[C@@H]1[C@@H]2C(=O)N(c3ccc4ccccc4c3)C(=O)[C@@H]2[C@H]2C=CC=NN21	-4%	-13	3.2µM*	63µM*	?	-13
Cc1nc(SCC(=O)N2CC(=O)Nc3ccccc32)nc(C)c1C	30%	1	32µM*	-13%	4%	4
Brc1ccc(OCCCCCN2CCOCC2)cc1	-25%	4	3.2µM*	3.2µM*	35µM*	12
CCc1ccc(NC(=O)NCCN2CCN(c3ccc(OC)cc3)CC2)cc1	21%	-16	10µM*	-30%	?	/
COc1ccc([N+](=O)[O-])cc1/C=N/NC(=O)CNC(=O)c1cccc(F)c1	30%	?	9%	?	4%	-70*
COc1cc(/C=C2/C(=O)N(c3ccc(C)c(C)c3)N=C2C)cc([N+](=O)[O-])c1O	?	-3	2%[0.501 µM]	45µM*	40µM*	14
COc1cccc(/C=N/Nc2ccc([N+](=O)[O-])cc2)c1O	1%	-8	?	-28%	-3%	-2
COCCCNC(=O)C1CCCN(S(C)(=O)=O)C1 (centres undefined)	25%	8	71µM*	-1%	-12%	13
C=CCCn1c(Cl)c(C#N)sc1=O	31%	/	/	-19%	/	/
Clc1ccc(-c2noc3ncnc(NCCCN4CCN(c5ccccc5)CC4)c23)cc1	-13%	/	-46%[59 µM]	?	-23%[57.1 µM]	/
COc1ccc(CNC(=O)CCS(=O)(=O)c2ccc3c(c2)CCN3C(C)=O)cc1	-7%	-92*	19%	-30%	-8%	7
O=C1NC(=O)C2C3C=CC(C3)C12 (centres undefined)	/	/	10%[12.7 µM]	/	/	/
O=C(CSc1ncccn1)N1CCCCCC1	42%	5	/	0%	/	5
COc1ccc(CN2CCN(C(C)C(=O)N(C)Cc3cccc(F)c3)CC2)cc1OC (centres undefined)	?	1	2µM*	4.5µM*	18µM*	/
CCC(C)NCCCOc1ccc([N+](=O)[O-])cc1 (centres undefined)	-19%	3	?	79µM*	?	7
CCc1nnc(NC(=O)c2ccc(NC(=O)C(C)C)cc2)s1	24%	1	56µM*	-8%	-16%	-2
CC(=O)c1ccc(NC(=O)c2cc3c(=O)oc4ccc(C)cc4c3s2)cc1	19%	/	-6%[59 µM]	-6%	1%	/
Cc1cc([N+](=O)[O-])nn1CCCC(=O)Nc1cc(Oc2ccccc2)cc([N+](=O)[O-])c1	1%	0	40µM*	?	?	4
CCN(CC)c1ccc(NS(=O)(=O)c2ccc(-c3coc(C)n3)cc2)c(C)c1	?	/	11µM*	25µM*	13µM*	/
